Source: PubChem BioAssay (NCATS)
Results filed as inconclusive are left out. A call without a number means that no potency is given here. Calls of active or inactive are those of the source. Unless noted, calls follow the shape of the dose curve; as a rule, active = well fitted curve in the direction sought with a large enough effect; inconclusive = small, poorly fitted or top-dose-only effect, or another doubt; inactive = no such curve, though single readings can be large; an effect the other way counts as inactive or inconclusive.

What was measured:
[1] = molecular target: DNA repair nuclease/redox regulator APEX1 (Homo sapiens) (UniProt P27695); experiment: qHTS Validation Assay for Inhibitors of the Human Apurinic/apyrimidinic Endonuclease 1 (APE1) (AID 1705;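 also: TAMRA fluorescence gain over two minutes as APE1 cuts a quenched THF abasic duplex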)
Method in brief: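 Fluorogenic double-stranded THF abasic-site substrate (5'-TAMRA/3'-BHQ-2), 50 nM final. Enzyme preincubated with compound 15 min at room temperature, then substrate added. Kinetic fluorescence (ex 525/em 598 nm) read three times at 60 s intervals; activity taken as third-minus-first read difference.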

[2] = Counterscreen for APE1 Inhibitors: Fluorescent Dye Displacement Validation Assay (AID 1707)
Method in brief: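 Thiazole Orange (250 nM) bound to 50 nM TAMRA-labelled dsDNA with tetrahydrofuran abasic site; displacement by DNA-binding compounds lowers fluorescence. Buffer 50 mM Tris-HCl pH 7.5, 50 mM NaCl, 2 mM MgCl2, 0.01% Tween-20; endpoint read at 480/540 nm.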

[3] = qHTS for differential inhibitors of proliferation of Plasmodium falciparum line GB4 (AID 1816); conditions: Potency: Plasmodium falciparum GB4 proliferation inhibition;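 also: potency is read from the fitted curve at half-maximal effect; parasite growth measured after 72 h incubation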
[4] = qHTS for differential inhibitors of proliferation of Plasmodium falciparum line 3D7 (AID 1876); also: potency is read from the fitted curve at half-maximal effect
[5] = qHTS for differential inhibitors of proliferation of Plasmodium falciparum line W2 (AID 1883); conditions: Potency: Plasmodium falciparum W2 proliferation inhibition;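 also: potency is read from the fitted curve at half-maximal effect; parasites grown with compound for 72 h before lysis and staining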
[6] = molecular target: ATP-dependent DNA helicase Q1 (Homo sapiens) (UniProt P46063); experiment: qHTS Validation Assay for Inhibitors of RecQ-Like Dna Helicase 1 (RECQ1) (AID 2353)
Method in brief: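 50 nM RECQ1T1 preincubated 15 min with compound in Tris pH 8.0 buffer with MgCl2, DTT, Tween-20 and 2.5 ug/ml poly(dI-dC); started with 200 nM TAMRA/BHQ-2 forked duplex and 2 mM ATP. Unwinding read as fluorescence (525/598 nm), two reads 2 h apart.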

[7] = molecular target: RecQ-like DNA helicase BLM (Homo sapiens) (UniProt P54132); experiment: qHTS Validation Assay for Inhibitors of Bloom's syndrome helicase (BLM) (AID 2364); also: potency is read from the fitted curve at half-maximal effect
Method in brief: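 Forked 20-bp duplex substrate (200 nM, TAMRA/BHQ-2) plus 2 mM ATP added after 15 min compound preincubation with 50 nM enzyme, pH 8.0, poly(dI-dC) 2.5 ug/ml. Strand separation followed by fluorescence (525/598 nm) over 2 h, normalized to enzyme-free and DMSO controls.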

[8] = Validation screen for small molecules that induce DNA re-replication in MCF 10A normal breast cells (AID 463097); also: nearly all actives have a fitted effect of over 60% in size
Method in brief: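 MCF 10A cells exposed to compound 48 hr at 37 C, 5% CO2, then Hoechst-stained 40 min. Laser-scanning imaging of nuclear DNA content (405 nm ex, 500-530 nm em); re-replication scored as rise in nuclei with elevated fluorescence intensity.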

[9] = molecular target: M-phase phosphoprotein 8 (Homo sapiens) (UniProt Q99549); experiment: qHTS Validation Assay for Inhibitors for MPP8 Chromodomain Interactions with Methylated Histone Tails (AID 488949); also: nearly all actives have a fitted effect of over 55% in size; also: potency is read from the fitted curve at half-maximal effect; as to activity change, negative = inhibition: top concentration of the series differs between compounds
Method in brief: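 MPP8 (50 nM) was pre-bound to 50 nM biotinylated H3(1-18)K9me3 peptide in PBS pH 7.4 with 0.01% Tween-20. Compounds were then added for 30 min at room temperature, and complex disruption was read by AlphaScreen with streptavidin donor and nickel-chelate acceptor beads.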

[10] = molecular target: Transient receptor potential cation channel subfamily V member 1 (Homo sapiens) (UniProt Q8NER1); experiment: HTS Assay for Compounds that Act as Enhancers of the Vanilloid Receptor 1 (AID 488979)
Method in brief: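 Calcium influx kinetics via Fluo-8 (480/520 nm) in TRPV1-expressing cells, 2000/well cultured overnight at 35.5C. Compound-alone read 3 min (agonist phase), followed by EC20 capsaicin challenge for 2 min (enhancer phase).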

[11] = molecular target: Thyrotropin receptor (Homo sapiens) (UniProt P16473); experiment: qHTS Assay for Antagonists of the Thyroid Stimulating Hormone Receptor (AID 488980)
Method in brief: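 TSHR-transfected HEK293 cells (2000/well) in HEPES-buffered HBSS with 70 uM RO 20-1724 were stimulated with 4 nM TSH (EC80, final) in the presence of compound. cAMP was measured by HTRF competition after lysis and 30 min at RT.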

[12] = molecular target: Thyrotropin-releasing hormone receptor (Homo sapiens) (UniProt P34981); experiment: qHTS for Small Molecule Agonists and Allosteric Enhancers of Human TRH Receptor: Validation Screen for Agonists (AID 493127;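 active = calcium activation more than 3 SD above the typical response in the agonist read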;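 also: intracellular calcium rise by fluo-8 fluorescence before TRH EC20 addition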); conditions: TRH receptor agonist cell assay; at 2 µM; stronger effect = higher value
Method in brief: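 Cells 2000/well, 10% FCS, 18 h 33.5C/5% CO2 → fluo-8 Ca dye, RT 30 min–1.5 h → FDSS baseline 10 × 1 s → compound added → 230 cycles (1 s/cycle) agonist mode. TRH controls.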

[13] = molecular target: Galactokinase (Homo sapiens) (UniProt P51570); experiment: qHTS Validation Assay for Inhibitors of Human Galactokinase (GALK) (AID 493189)
Method in brief: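 GALK (5 nM) with 35 uM ATP and 100 uM galactose in HEPES pH 8.0 with MgCl2, NaCl, DTT and BSA. Reaction ran 1 h at room temperature. Residual ATP read by Kinase-Glo Plus luminescence.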

[14] = qHTS for differential inhibitors of proliferation of Plasmodium falciparum line Dd2 (AID 1882); conditions: Potency: Plasmodium falciparum Dd2 proliferation inhibition; also: nearly all actives have a fitted effect of over 65% in size
Method in brief: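 Dd2-infected erythrocytes (0.3% parasitemia, 2.5% hematocrit final) incubated with compound 72 h at 37 C, 5% CO2; lysed with saponin/Triton buffer containing SYBR Green I, incubated overnight in the dark, then read by fluorescence (485/535 nm). Normalized to 0.29 uM artemisinin and DMSO.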

[15] = molecular target: Ferritin light chain (Equus caballus) (UniProt P02791); experiment: qHTS Validation Assay for Identification of Novel General Anesthetics (AID 2323)
Method in brief: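 Horse-spleen apoferritin (10 uM) in PBS with 50% saturated 1-aminoanthracene; compounds pin-transferred, 10 min at room temperature. Fluorescence read at 380/535 nm, normalized to free 1-AMA and 1-AMA/apoferritin values; four-parameter Hill fit.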

[16] = Quantitative high throughput screen for delayed death inhibitors of the malarial parasite plastid, 96 hour incubation (AID 488745); also: potency is read from the fitted curve at half-maximal effect; nearly all actives have a fitted effect of over 70% in size
Method in brief: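 Infected erythrocytes were added to compound in Albumax-supplemented RPMI 1640 at 0.1% parasitemia and 2% hematocrit (final), incubated 96 h at 37 C under 5% CO2, then luciferase reagent was added and luminescence measured.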

[17] = molecular target: Voltage-gated inwardly rectifying potassium channel KCNH2 (Homo sapiens) (UniProt Q12809); experiment: qHTS Assay for Small Molecule Inhibitors of the Human hERG Channel Activity (AID 588834);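 also: top concentration of the series differs between compounds; lower thallium flux fluorescence means stronger hERG block; nearly all actives have a fitted effect of over 50% in size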
Method in brief: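 U2OS cells BacMam-transduced with hERG, 2000 cells/well, compound ~10 min at 37 °C before stimulation buffer. FluxOR thallium flux fluorescence read kinetically on FDSS; decrease indicates block; AC50 from Hill fits.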

[18] = molecular target: Catechol O-methyltransferase (Homo sapiens) (UniProt P21964); experiment: Confirmatory Screen for Target Class Profiling of Small Molecule Inhibitors of Methyltransferases (AID 1745852; calls by dose curve); conditions: MTase-Glo luminescence, SAH detection, recombinant enzyme; measured here: COMT max response; stronger effect = lower value
[19] = molecular target: Guanidinoacetate N-methyltransferase (Homo sapiens) (UniProt Q14353); experiment: as above; conditions: activity change, negative = inhibition: at 57.3 µM (top of the series) unless noted
[20] = molecular target: Nicotinamide N-methyltransferase (Homo sapiens) (UniProt P40261); experiment: as above; conditions: MTase-Glo luminescence, SAH detection, recombinant enzyme; measured here: NNMT max response; stronger effect = lower value
[21] = molecular target: Phenylethanolamine N-methyltransferase (Homo sapiens) (UniProt P11086); experiment: as above; conditions: MTase-Glo luminescence, SAH detection, recombinant enzyme; measured here: PNMT max response; stronger effect = lower value
[22] = qHTS for differential inhibitors of proliferation of Plasmodium falciparum line HB3 (AID 1886); conditions: Potency: Plasmodium falciparum HB3 proliferation inhibition;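 also: parasites grown with compound for 72 h before SYBR Green readout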
[23] = qHTS Assay for Modulators of Human Peripheral Myelin Protein 22 (PMP22) Expression/Activity (AID 1967; active = well fitted curve in the direction sought with a large enough effect in the signal ratio; the % refers to the signal ratio)
Method in brief: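 Mouse MSC80 Schwann cells carrying Pmp22 promoter–green click beetle luciferase plus EF-alpha–red luciferase control, dosed 24 h at 37 °C. Dual-filter luminescence, overlap-corrected; %Activity from green/red ratio normalised to untreated cells, concentration-response curves fitted.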

[24] = Quantitative high throughput screen for delayed death inhibitors of the malarial parasite plastid, 48 hour incubation (AID 488752); also: nearly all actives have a fitted effect of over 65% in size
Method in brief: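 Readout is firefly luciferase luminescence from a reporter integrated into the parasite genome, with lower signal taken as inhibited growth. Infected red cells (0.1% parasitemia, 2% hematocrit final) are cultured with compound for one 48 h cycle at 37 C.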

Sequence of Galactokinase (Homo sapiens) (P51570 whole entry, looked up): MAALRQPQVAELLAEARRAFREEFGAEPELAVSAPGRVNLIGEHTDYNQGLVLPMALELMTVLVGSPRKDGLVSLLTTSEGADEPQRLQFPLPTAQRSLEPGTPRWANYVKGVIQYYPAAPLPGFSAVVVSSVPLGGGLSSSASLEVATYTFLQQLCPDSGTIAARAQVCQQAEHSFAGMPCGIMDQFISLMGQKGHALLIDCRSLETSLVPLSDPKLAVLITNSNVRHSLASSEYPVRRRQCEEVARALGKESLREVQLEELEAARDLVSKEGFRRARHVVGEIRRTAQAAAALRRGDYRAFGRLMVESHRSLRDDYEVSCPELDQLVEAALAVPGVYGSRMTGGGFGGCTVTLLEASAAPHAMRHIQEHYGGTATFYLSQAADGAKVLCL
Sequence of ATP-dependent DNA helicase Q1 (Homo sapiens) (P46063 whole entry, looked up): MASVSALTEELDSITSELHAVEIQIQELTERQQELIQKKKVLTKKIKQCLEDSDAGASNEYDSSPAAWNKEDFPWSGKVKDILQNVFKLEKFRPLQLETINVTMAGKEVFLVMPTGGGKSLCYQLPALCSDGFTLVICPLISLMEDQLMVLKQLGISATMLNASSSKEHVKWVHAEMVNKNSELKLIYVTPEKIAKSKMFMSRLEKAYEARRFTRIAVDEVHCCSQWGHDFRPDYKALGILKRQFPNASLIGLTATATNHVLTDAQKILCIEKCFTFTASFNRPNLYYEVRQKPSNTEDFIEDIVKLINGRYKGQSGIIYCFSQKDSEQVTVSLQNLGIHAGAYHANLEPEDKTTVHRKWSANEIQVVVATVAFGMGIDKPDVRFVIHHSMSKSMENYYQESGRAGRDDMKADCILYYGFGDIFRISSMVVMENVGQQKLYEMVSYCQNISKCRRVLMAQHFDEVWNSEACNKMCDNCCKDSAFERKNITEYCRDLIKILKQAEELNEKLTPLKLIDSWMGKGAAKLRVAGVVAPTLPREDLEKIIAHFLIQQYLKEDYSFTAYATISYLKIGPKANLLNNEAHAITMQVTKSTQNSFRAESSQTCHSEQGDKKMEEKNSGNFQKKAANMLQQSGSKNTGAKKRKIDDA
Sequence of Thyrotropin receptor (Homo sapiens) (P16473 whole entry, looked up): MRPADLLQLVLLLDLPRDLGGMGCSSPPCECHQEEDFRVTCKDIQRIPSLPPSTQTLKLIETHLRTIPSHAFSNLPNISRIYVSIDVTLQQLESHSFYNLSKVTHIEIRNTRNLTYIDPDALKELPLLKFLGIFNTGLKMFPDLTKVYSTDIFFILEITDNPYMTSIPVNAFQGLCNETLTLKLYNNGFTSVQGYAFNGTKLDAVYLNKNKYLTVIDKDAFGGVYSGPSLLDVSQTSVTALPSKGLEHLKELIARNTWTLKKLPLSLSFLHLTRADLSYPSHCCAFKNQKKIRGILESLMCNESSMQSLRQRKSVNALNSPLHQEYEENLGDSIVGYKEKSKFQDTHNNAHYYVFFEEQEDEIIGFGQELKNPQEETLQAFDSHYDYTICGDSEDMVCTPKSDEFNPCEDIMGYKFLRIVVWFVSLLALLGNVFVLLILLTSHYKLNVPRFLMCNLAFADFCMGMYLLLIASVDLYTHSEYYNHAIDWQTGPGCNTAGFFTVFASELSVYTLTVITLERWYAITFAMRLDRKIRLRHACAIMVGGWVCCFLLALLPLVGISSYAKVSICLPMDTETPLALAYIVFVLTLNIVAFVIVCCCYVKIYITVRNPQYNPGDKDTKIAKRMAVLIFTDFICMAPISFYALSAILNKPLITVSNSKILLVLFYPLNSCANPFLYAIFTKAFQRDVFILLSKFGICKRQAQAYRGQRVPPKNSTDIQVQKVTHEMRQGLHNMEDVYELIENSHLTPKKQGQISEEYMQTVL
Sequence of Nicotinamide N-methyltransferase (Homo sapiens) (P40261 whole entry, looked up): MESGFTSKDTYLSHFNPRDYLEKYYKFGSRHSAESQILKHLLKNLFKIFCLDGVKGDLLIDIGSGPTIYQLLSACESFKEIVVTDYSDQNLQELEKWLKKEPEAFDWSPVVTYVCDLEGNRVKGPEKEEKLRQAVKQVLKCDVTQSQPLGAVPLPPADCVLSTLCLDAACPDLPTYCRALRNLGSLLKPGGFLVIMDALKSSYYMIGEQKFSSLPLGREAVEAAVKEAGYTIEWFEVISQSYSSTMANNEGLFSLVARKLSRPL
Sequence of Thyrotropin-releasing hormone receptor (Homo sapiens) (P34981 whole entry, looked up): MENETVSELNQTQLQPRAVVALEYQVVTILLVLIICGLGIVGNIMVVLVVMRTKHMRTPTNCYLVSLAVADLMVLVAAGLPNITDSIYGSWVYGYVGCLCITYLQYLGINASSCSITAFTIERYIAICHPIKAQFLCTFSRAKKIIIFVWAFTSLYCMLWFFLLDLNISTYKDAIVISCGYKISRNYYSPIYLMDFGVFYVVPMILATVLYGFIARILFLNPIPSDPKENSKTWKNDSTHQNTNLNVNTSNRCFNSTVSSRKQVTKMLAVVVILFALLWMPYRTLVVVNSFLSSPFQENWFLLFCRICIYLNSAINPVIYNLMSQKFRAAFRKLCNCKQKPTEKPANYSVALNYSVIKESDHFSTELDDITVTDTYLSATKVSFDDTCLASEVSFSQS
Sequence of DNA repair nuclease/redox regulator APEX1 (Homo sapiens) (P27695 whole entry, looked up): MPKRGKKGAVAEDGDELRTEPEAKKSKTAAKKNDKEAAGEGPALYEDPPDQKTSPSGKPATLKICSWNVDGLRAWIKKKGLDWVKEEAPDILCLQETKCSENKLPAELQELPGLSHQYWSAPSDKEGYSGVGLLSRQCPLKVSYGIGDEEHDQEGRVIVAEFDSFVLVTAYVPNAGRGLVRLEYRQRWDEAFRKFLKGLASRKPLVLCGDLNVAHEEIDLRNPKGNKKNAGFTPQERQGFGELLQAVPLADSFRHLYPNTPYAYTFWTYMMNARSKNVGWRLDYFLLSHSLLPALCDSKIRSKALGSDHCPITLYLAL
Sequence of Voltage-gated inwardly rectifying potassium channel KCNH2 (Homo sapiens) (Q12809 whole entry, looked up): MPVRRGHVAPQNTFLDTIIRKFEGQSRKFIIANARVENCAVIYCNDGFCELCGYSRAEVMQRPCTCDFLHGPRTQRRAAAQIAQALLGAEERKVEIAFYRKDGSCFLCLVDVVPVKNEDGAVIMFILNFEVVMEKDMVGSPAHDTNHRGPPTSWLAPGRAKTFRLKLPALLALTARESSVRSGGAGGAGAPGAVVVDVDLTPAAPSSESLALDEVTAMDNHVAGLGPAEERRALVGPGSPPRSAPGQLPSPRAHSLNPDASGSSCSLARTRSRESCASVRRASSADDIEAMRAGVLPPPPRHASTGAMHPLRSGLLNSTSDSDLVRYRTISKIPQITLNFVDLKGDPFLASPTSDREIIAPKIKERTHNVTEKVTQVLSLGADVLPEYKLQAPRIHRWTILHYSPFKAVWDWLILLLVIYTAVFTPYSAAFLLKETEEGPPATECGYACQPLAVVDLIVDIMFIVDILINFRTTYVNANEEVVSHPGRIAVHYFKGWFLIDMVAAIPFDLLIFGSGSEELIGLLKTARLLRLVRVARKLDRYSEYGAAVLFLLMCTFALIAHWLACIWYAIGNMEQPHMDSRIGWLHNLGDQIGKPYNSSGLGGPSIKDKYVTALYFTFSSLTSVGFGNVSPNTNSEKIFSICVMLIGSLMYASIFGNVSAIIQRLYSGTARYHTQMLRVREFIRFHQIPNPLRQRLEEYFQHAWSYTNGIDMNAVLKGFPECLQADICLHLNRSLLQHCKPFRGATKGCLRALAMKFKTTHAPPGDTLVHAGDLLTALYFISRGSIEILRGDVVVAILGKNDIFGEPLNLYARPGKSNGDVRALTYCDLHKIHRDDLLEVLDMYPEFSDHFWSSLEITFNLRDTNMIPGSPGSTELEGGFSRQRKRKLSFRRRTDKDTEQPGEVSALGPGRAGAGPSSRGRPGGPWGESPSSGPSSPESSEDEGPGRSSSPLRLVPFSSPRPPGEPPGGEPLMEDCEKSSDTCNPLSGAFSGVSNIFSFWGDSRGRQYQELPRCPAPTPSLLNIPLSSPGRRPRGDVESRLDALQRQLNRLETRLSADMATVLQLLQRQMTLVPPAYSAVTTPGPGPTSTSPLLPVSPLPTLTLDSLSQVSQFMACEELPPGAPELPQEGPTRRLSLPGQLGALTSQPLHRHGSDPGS
Sequence of Transient receptor potential cation channel subfamily V member 1 (Homo sapiens) (Q8NER1 whole entry, looked up): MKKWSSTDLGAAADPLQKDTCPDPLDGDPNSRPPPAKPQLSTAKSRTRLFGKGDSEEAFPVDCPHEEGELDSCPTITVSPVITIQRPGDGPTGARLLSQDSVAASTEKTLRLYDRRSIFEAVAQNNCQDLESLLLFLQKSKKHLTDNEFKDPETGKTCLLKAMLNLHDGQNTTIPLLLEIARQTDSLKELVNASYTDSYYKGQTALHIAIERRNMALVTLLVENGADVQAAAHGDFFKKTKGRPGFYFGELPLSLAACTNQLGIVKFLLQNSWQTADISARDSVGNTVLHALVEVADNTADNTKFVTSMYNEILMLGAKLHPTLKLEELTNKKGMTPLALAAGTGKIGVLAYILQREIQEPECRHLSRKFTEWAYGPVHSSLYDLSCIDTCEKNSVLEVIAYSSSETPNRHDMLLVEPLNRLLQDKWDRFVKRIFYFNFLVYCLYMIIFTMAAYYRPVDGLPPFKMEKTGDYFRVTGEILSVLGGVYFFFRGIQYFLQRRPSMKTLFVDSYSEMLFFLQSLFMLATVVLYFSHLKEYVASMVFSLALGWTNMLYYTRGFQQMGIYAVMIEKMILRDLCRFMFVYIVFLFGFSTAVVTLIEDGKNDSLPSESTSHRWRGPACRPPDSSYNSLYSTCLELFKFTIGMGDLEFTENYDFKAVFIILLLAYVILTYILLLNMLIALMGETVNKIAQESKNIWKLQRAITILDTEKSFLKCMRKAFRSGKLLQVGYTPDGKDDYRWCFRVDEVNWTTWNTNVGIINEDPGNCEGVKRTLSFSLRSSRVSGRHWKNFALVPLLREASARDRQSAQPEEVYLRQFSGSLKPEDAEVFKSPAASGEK
Sequence of Ferritin light chain (Equus caballus) (P02791 2-175 limits assumed): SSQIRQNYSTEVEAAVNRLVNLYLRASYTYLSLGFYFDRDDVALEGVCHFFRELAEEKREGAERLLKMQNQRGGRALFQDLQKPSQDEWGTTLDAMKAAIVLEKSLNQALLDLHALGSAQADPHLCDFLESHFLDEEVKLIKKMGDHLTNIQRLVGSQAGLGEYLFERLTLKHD

N#CC(Cc1ccc(O)c(O)c1)C(=O)N1CCc2ccccc21 (stereo unspecified)
Potency [1]: inactive
outcome [2]: inactive
Potency [3]: 7.08 µM (active)
Potency [4]: 3.55 µM (active)
Potency [5]: 3.55 µM (active)
outcome [6]: inactive
Potency [7]: 25.1 µM (active)
Potency [8]: inactive
Potency [9]: 17.8 µM (active)
outcome [10]: inactive
outcome [11]: inactive
activation [12]: 3.94% (inactive)
outcome [13]: inactive

Nc1nc(Cl)nc2c1ncn2[C@@H]1O[C@H](CO)[C@H](O)[C@H]1O
outcome [2]: inactive
Potency [3]: 11.2 µM (active)
Potency [4]: 7.08 µM (active)
Potency [14]: inactive
outcome [15]: inactive
outcome [6]: inactive
Potency [16]: 5.22 µM (active)
outcome [10]: inactive
outcome [11]: inactive
activation [12]: 1.31% (inactive)
outcome [13]: inactive
Potency [17]: inactive

CC1(C(=O)NC2CCCCCC2)Cn2c(cc3occc32)C(=O)N1Cc1ccc2c(c1)OCO2 (stereo unspecified)
activity [18]: -5.04%
Potency [19]: inactive
activity [20]: -18%
activity [21]: -10.8%

C[C@]12C[C@H](O)C3[C@@H](CCC4=CC(=O)CC[C@@]43C)[C@@H]1CC[C@@H]2C(=O)CO (stereo partly specified)
Potency [1]: inactive
outcome [2]: inactive
Potency [14]: inactive
Potency [5]: 11.2 µM (active)
Potency [22]: inactive
outcome [23]: inactive
outcome [6]: inactive
Potency [8]: inactive
Potency [24]: inactive
Potency [9]: inactive
outcome [11]: inactive
outcome [13]: inactive
Potency [17]: inactive

Cc1ccc(Cn2c(=O)c3ccccc3n3c(CCC(=O)N4CCC(N5CCCCC5)CC4)nnc23)cc1
activity [18]: -6.25%
activity change, negative = inhibition [19]: -4.42%
activity [20]: -14.2%
activity [21]: -2.33%
